Our source for the inhibition values is PubChem BioAssay AID1220 (Sanford-Burnham Center for Chemical Genomics, 2008).

About 1,300 (0.68%) of roughly 190,000 compounds were called active. For the sample, actives were picked, then their nearest neighbours and some compounds at random. A number with no mark means an inactive call. Cut-off read from the data, not from the text of the source: active = inhibition above about 50%; inactive = the rest.

The inhibition is the change of the read-out against control, counted positive when it falls.

Chain of Mannose-6-phosphate isomerase (Homo sapiens) (P34949 whole entry, looked up): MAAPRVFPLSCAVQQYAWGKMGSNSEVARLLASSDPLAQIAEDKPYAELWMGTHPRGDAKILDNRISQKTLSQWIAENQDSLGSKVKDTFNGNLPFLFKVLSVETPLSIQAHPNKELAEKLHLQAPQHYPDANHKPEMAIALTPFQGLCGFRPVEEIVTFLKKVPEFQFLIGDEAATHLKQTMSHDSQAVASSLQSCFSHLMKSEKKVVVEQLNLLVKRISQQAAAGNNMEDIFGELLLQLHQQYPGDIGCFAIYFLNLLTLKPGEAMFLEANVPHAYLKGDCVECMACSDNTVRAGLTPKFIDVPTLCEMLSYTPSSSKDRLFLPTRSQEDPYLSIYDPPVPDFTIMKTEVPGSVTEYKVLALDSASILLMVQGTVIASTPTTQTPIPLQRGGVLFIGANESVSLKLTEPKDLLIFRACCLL

This assay concerns the target Mannose-6-phosphate isomerase (Homo sapiens) (UniProt P34949). In words: human PMI inhibitors, high substrate, primary screen, biochemical, fluorescence intensity, high mannose 6-phosphate (AID 1220). The following applies: recombinant PMI enzyme, coupled fluorescence intensity; at 20 µM; stronger effect = higher value.
Take `CC(=O)Nc1ccc(C(=O)OCC(=O)Nc2ccccc2Sc2ccccc2)cc1`: the inhibition was 2.4%.

As to `O=[N+]([O-])c1ccc(O)c(N=Cc2sc3ccccc3c2O)c1`, the inhibition is 25.4%.

`Cc1cc(N/N=C/c2ccccc2O)nc(-c2ccccc2O)n1`: the inhibition was 48.2%.

Turning to `O=C1c2ccccc2-n2c1nc1ccccc1c2=O`, the inhibition was 50.7% (active).

For the compound `Cn1ncc(N=Cc2ccccc2O)c1C(=O)Nc1ccccc1`, the inhibition is 16.9%.

For the compound `O=[N+]([O-])c1cc2oc3c(c2c(C=NCc2ccccc2)c1O)CCCC3`, the inhibition was 50.7% (active).

`CCOc1cc(C(N)=O)cc(Cl)c1OCC`: the inhibition was 1.7%.

Turning to `COc1ccc(-n2c(C(C)n3nc(C)c([N+](=O)[O-])c3C)n[nH]c2=S)cc1` (configuration not stated), the inhibition is -11.8%.

Consider `CON1C(=O)C(=O)N(OC)C(C)(C)C1(C)C`, for which the inhibition was 44.6%.

In the case of `C/C(CCc1ccco1)=N\NC(=O)CNc1cccc2ccccc12`, the inhibition is 56% (active).

For the compound `OCc1ccccc1N=c1ssnc1Cl`, the inhibition is 43.7%.

`Cc1cc(N=Cc2cc(Br)ccc2O)no1`: the inhibition was -9.4%.

Regarding `CCS(=O)c1ccccc1C(=O)O` (configuration not stated), the inhibition was 9.5%.

Take `CCCc1cc(=O)oc2cc(C)cc(O)c12`: the inhibition is 2.5%.

As for `COC(=O)C1=C(C)N(CCc2ccc(OC)c(OC)c2)C(=O)/C1=C\c1ccc(O)cc1`, the inhibition was 6%.

For the compound `COc1ccc(C2CC(c3c(Cl)cccc3Cl)n3nc(N)nc3N2)cc1` (configuration not stated), the inhibition is 56.3% (active).

As for `O=C(NCc1ccccc1)NC(O)C(Cl)(Cl)Cl` (configuration not stated), the inhibition was 0.1%.

Consider `CCCCOC(=O)c1ccc(NC(=S)NC(=O)c2c(Cl)cnn2C)cc1`, for which the inhibition is 62.3% (active).

As to `CCNc1nc(NC(C)C)nc(N(n2cnnc2)S(=O)(=O)c2ccc(C)cc2)n1`, the inhibition was 5.3%.

With `CC(C)(C)C(=O)Nc1nnc(CC(=O)NCc2ccccc2)s1`, the inhibition is 13.1%.

With `COc1ccc(-c2cccc(C(=O)NCC(=O)O)c2)cc1`, the inhibition was 2.2%.

As for `CC(C)(C)NCC(=O)N/N=C/c1ccc(OCc2ccccc2)cc1`, the inhibition is -4.4%.

Consider `CCOc1cc(N2CCOCC2)c(OCC)cc1NC(=O)c1ccc(C)cc1`, for which the inhibition was 27.3%.

As to `C=CCNc1nc(N2CCOCC2)c(C#N)c2c1CN(C)CC2`, the inhibition is 37.3%.

As to `CCS(=O)(=O)c1ccc2oc(SCC(=O)Nc3ccc(OC)cc3OC)nc2c1`, the inhibition is 14.5%.

Consider `CCCn1c(CNc2ccccc2O)nc2ccccc21`, for which the inhibition is 34.6%.

`S=C(c1ccc2c(c1)OCO2)N1CCCCCC1`: the inhibition is 3.6%.
